Measured values as given in PMC6925144, “A prospective compound screening contest identified broader inhibitors for Sirtuin 1” (Scientific Reports, 2019).
The full ranking holds about 3,200 compounds; the median of “TSA(without NAD+) / Primary screening (TSA) / delta Tm (K)” is about -0.07, and the highest 2% start at about 0.37. This is one part of a sample in which the highest values are shown more often than they occur.

Biological target: NAD-dependent deacetylase Sirtuin 1 (human, UniProt Q96EB6)
Sequence (Q96EB6 2-747 limits assumed): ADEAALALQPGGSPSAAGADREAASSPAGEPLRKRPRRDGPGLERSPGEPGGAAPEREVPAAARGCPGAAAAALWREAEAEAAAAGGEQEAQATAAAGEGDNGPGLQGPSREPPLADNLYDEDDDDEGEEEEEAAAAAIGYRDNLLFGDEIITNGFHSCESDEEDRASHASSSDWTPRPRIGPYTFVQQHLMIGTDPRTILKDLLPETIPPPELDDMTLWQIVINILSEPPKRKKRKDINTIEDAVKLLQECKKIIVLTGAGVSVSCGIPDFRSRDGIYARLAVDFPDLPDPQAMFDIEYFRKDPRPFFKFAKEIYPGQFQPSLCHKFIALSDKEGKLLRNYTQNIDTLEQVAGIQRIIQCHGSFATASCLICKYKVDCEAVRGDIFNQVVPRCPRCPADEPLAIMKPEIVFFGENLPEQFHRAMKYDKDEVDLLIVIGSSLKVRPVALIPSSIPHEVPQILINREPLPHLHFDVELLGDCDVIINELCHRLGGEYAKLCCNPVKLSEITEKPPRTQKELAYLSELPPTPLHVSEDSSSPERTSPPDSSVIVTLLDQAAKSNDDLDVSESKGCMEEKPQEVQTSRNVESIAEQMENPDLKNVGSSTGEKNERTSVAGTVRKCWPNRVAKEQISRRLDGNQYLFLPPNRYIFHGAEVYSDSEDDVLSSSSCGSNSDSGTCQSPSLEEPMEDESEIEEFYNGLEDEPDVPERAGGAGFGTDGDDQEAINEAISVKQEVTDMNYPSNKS
Test: primary screen, delta tm
Design: single well (n = 1)
Conditions: 10 µM
Description: A total of 3,192 compounds extracted from the proposed lists were first screened by thermal shift assay (TSA), which determined a melting temperature shift (ΔTm) of Sirtuin 1 upon the addition of a test compound at a concentration of 10 µM (n = 1) with primary hit criteria of ΔTm > 0.45 K or ΔTm < −1.5 K. Primary hits (48 compounds) were retested in the same assay at three concentrations (5, 10, 20 µM, n = 4) for hit confirmation and for dose-dependency check. Secondary hits (41 compounds) were checked their selectivity for Sirtuin 1 based on counterscreening on unrelated protein targets (bovine carbonic anhydrase (CA) and recombinant SH2 domain of hABL1 kinase (ABL1)) at three different concentrations (5, 10, 20 µM, n = 4), which yielded 38 hit compounds, hereafter referred to as TSA hits. The TSA screening above was conducted in the absence of NAD+.

| SMILES | TSA(without NAD+) / Primary screening (TSA) / delta Tm (K) |
| --- | --- |
| CN1CCCN(c2ccc(NC(=O)NCCCNC(=O)c3cccc(O)c3)cc2F)CC1 | 0.02 K |
| Cc1sc2nc(CSc3ccccc3)nc(N3CCC(C(N)=O)CC3)c2c1C | 0.52 K |
| Cc1ccc(N(C)S(=O)(=O)c2cccc(C(=O)Nc3cccc(C(=O)NC4CC4)c3)c2)cc1 | 0.06 K |
| NC(=O)c1ccc(CNC2CCCCCC2)o1 | -0.05 K |
| COc1ccc(N(C)S(=O)(=O)c2cccc(C(=O)Nc3sc4c(c3C(N)=O)CCC(C)C4)c2)cc1 (stereo not drawn) | 0.08 K |
| COc1ccc(CNC(=S)NC2CCCCC2)cc1OC | -0.23 K |
| Cc1nnc(CNC(=O)c2cc(-c3ccccc3)nc3c(C(N)=O)ncn23)s1 | -0.04 K |
| CC(C)(CNc1ncnc2ccsc12)C(N)=O | -0.02 K |
| O=C(O)C1CC(=O)N(c2cccc(-c3nc(C4CC4)no3)c2)C1 (stereo not drawn) | 0.03 K |
| NC(=O)C1CCN(c2nc(CN3CCCCC3)nc3sc4c(c23)CCC4)CC1 | 0.07 K |
| O=C(COC(=O)c1ccc(CNS(=O)(=O)c2ccc(F)c(Cl)c2)cc1)c1ccccc1 | -0.03 K |
| Cc1ccc(-n2c(C)c(C)c3c(N)ncnc32)cc1 | 0.02 K |
| CN(C(=O)Cc1ccc(NC(=O)NCc2ccc(-n3cncn3)nc2)cc1)c1ccccc1 | 0.08 K |
| CC(c1ccc(S(N)(=O)=O)cc1)N(C)Cc1nc2ccccc2c(=O)[nH]1 (stereo not drawn) | -0.15 K |
| Oc1ccccc1/C=N/c1ccccc1O | -0.13 K |
| CC(O)CC(C)(C)CNC(=O)Nc1ccc(F)cc1 (stereo not drawn) | -0.13 K |
| CC(C)CCN1C(=O)c2ccc(C(=O)OCC(=O)NC(C)C34CC5CC(CC(C5)C3)C4)cc2C1=O (stereo not drawn) | 0.48 K |
| O=C(Nc1cccc(S(=O)(=O)N2CCOCC2)c1)C(c1ccccc1)c1ccccc1 | 0.09 K |
| NC(=S)c1ccc(C(=O)NCc2ccnc(OCC(F)(F)F)c2)cc1 | -0.18 K |
| CCS(=O)(=O)Nc1ccc(S(=O)(=O)Nc2nccs2)c(OC)c1 | -0.18 K |
| Cc1c(CCC#N)c(Cl)n2c(nc3ccccc32)c1C#N | -0.04 K |
| O=C(C1=C(O)C(=O)N(CCCN2CCOCC2)C1c1ccco1)c1cc2ccccc2o1 (stereo not drawn) | 0.02 K |
| O=C1/C(=C/NNC(=O)C23CC4CC(CC(C4)C2)C3)c2ccccc2C(=O)N1Cc1ccccc1 | 0.46 K |
| O=c1cc(CSc2nnc(Nc3ccccc3)s2)c2ccc(O)cc2o1 | 0.38 K |
| CN(c1ccccc1)S(=O)(=O)c1cccc(NC(=O)c2cccc(C#N)c2)c1 | 0.13 K |
| CN(Cc1ccccc1)C(=O)NCC1CCN(c2ccncc2)CC1 | -0.02 K |
| Cc1ccc(C(=O)NNC(=O)c2cccc(S(=O)(=O)N(C)c3ccc(C)cc3)c2)cc1 | -0.14 K |

| SMILES | TSA(without NAD+) / Primary screening (TSA) / delta Tm (K) |
| --- | --- |
| O=C(CSc1nnnn1-c1ccc(O)cc1)N1N=C(c2ccc3ccccc3c2)CC1c1ccccc1 (stereo not drawn) | 0.49 K |
| COc1ccc(NC(=O)C2=COCCO2)cc1Cc1ccccc1 | 0.45 K |
| O=C(COc1ccccc1C(=O)Nc1ccc(S(=O)(=O)Nc2nccs2)cc1)Nc1cccc(C(F)(F)F)c1 | 0.98 K |
| O=C1/C(=C/c2cnn(-c3ccccc3)c2)Oc2cc(O)ccc21 | 1.25 K |
| Cc1ccc2c(CC(=O)Nc3ccccc3Cc3ccccc3)coc2c1 | 0.07 K |
| Cc1ncc(CN2CCC(Nc3ccc4nnnn4n3)C(C)C2)s1 (stereo not drawn) | 0.12 K |
| O=C1CCCCC(C(=O)Nc2ccc(-c3nc4ccccc4[nH]3)cc2)N1 (stereo not drawn) | -0.03 K |
| CN(c1ccccc1)S(=O)(=O)c1cccc(NC(=O)c2ccc(C(N)=O)cc2)c1 | 0.02 K |
| O=S1(=O)CCC(N2CCN(c3ncnc4c3oc3ccccc34)CC2)C1 (stereo not drawn) | -0.11 K |
| Cc1ccc(C(=Nc2c(C)cc(C)cc2C)c2ccc(C)cc2)cc1 | -0.04 K |
| COc1ccc(NC(=S)NN)cc1OC | 0.37 K |
| CC1CCC(NN)CC1 (stereo not drawn) | -0.08 K |
| CCCn1nnnc1CN1C(=O)NC(Cc2c[nH]c3ccccc23)C1=O (stereo not drawn) | -0.28 K |
| COc1ccc(N(C)S(=O)(=O)c2cccc(C(=O)Nc3ccc(C)cc3)c2)cc1 | 0.17 K |
| NC(=O)C1CCN(c2ncnc3c2c(-c2ccccc2)cn3-c2cccc(C(F)(F)F)c2)CC1 | -0.07 K |
| CC(=O)N(c1nn(CN2CCN(c3ccc(C(N)=O)cn3)CC2)c(=S)s1)C1CC1 | -0.23 K |
| CC(NC(=O)COC(=O)CNC(=O)c1ccc(-c2ccccc2)cc1)C12CC3CC(CC(C3)C1)C2 (stereo not drawn) | 0.06 K |
| CN(c1ccccc1)S(=O)(=O)c1ccc(C(=O)Nc2cccc(S(=O)(=O)N3CCOCC3)c2)cc1 | 0.02 K |
| O=C(Cn1[nH]c(=O)c2ccccc2c1=O)Nc1ccc(N2CCN(Cc3ccccc3)CC2)cc1 | 0.02 K |
| Cc1cccc(Nc2nnc(SCC(=O)Nc3ccc(C(N)=O)cc3)s2)c1 | -0.04 K |
| NC(=O)C1CCN(c2ncnc3sc4c(c23)CCCC4)CC1 | 0.28 K |
| Nc1nc(-c2c(-c3ccccc3)[nH]c3ccccc23)cs1 | 0.09 K |
| COc1ccc(N(C)S(=O)(=O)c2cccc(C(=O)Nc3ccc(-n4cnnn4)cc3)c2)cc1 | 0.59 K |
| COCCNc1nnc(SCc2cc(=O)oc3c(C)c(O)ccc23)s1 | -0.74 K |
| CCOc1cc(/C=N/NC(=O)c2cc3c(s2)CCCC3)ccc1OCC(=O)Nc1cccc(C(F)(F)F)c1 | 5.11 K |
| COc1ccc(NC(=O)c2ccccc2NC(=O)COC(=O)C23CC4CC(CC(O)(C4)C2)C3)cc1 | 0.19 K |
| COc1cc(/C=N/NC(=O)c2cc3c(s2)CCCC3)ccc1OS(=O)(=O)c1cc(C)ccc1C | 0.32 K |
